This is an account of results in PMC9911399, “Two distinct binding modes provide the RNA-binding protein RbFox with extraordinary sequence specificity”.

T1: RBFOX1 RRM (Homo sapiens, UniProt Q9NWB1 109-208)
T1 sequence: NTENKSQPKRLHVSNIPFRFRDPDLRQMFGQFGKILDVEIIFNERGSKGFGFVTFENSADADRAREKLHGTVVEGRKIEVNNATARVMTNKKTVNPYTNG

B1: AGGUAUU (DNA:RNA)
RNA: GGGAGACCGGAAUUCAGAUUGUCCAGGUAUUUUAAAUCCCGUCGUAGCCACCA
DNA 1: CAATCTGAATTCCGGTCTCCC
DNA 2: TGGTGGCTACGACGGGATT
B2: UCAUCUG (DNA:RNA)
RNA: B1 RNA with A25U, G26C, G27A, A29C, U31G
DNA 1: CAATCTGAATTCCGGTCTCCC
DNA 2: TGGTGGCTACGACGGGATT
B3: GAGUUUA (DNA:RNA)
RNA: B1 RNA with A25G, G26A, A29U, U31A
DNA 1: CAATCTGAATTCCGGTCTCCC
DNA 2: TGGTGGCTACGACGGGATT
B4: ACUCUUU (DNA:RNA)
RNA: B1 RNA with G26C, G27U, U28C, A29U
DNA 1: CAATCTGAATTCCGGTCTCCC
DNA 2: TGGTGGCTACGACGGGATT
B5: AGGUCUA (DNA:RNA)
RNA: B1 RNA with A29C, U31A
DNA 1: CAATCTGAATTCCGGTCTCCC
DNA 2: TGGTGGCTACGACGGGATT
B6: GAGUCUC (DNA:RNA)
RNA: B1 RNA with A25G, G26A, A29C, U31C
DNA 1: CAATCTGAATTCCGGTCTCCC
DNA 2: TGGTGGCTACGACGGGATT
B7: CCGAGUC (DNA:RNA)
RNA: B1 RNA with A25C, G26C, U28A, A29G, U31C
DNA 1: CAATCTGAATTCCGGTCTCCC
DNA 2: TGGTGGCTACGACGGGATT
B8: CCGGAUC (DNA:RNA)
RNA: B1 RNA with A25C, G26C, U28G, U31C
DNA 1: CAATCTGAATTCCGGTCTCCC
DNA 2: TGGTGGCTACGACGGGATT
B9: GAGAGUC (DNA:RNA)
RNA: B1 RNA with A25G, G26A, U28A, A29G, U31C
DNA 1: CAATCTGAATTCCGGTCTCCC
DNA 2: TGGTGGCTACGACGGGATT
B10: CGGGAUC (DNA:RNA)
RNA: B1 RNA with A25C, U28G, U31C
DNA 1: CAATCTGAATTCCGGTCTCCC
DNA 2: TGGTGGCTACGACGGGATT
B11: CGGAAUC (DNA:RNA)
RNA: B1 RNA with A25C, U28A, U31C
DNA 1: CAATCTGAATTCCGGTCTCCC
DNA 2: TGGTGGCTACGACGGGATT
B12: CAUGGAC (DNA:RNA)
RNA: GGGAGACCGGAAUUCAGAUUGUCCCAUGGACUUAAAUCCCGUCGUAGCCACCA
DNA 1: CAATCTGAATTCCGGTCTCCC
DNA 2: TGGTGGCTACGACGGGATT
B13: CUAAAAA (DNA:RNA)
RNA: B12 RNA with A26U, U27A, G28A, G29A, C31A
DNA 1: CAATCTGAATTCCGGTCTCCC
DNA 2: TGGTGGCTACGACGGGATT
B14: GGAGUAG (DNA:RNA)
RNA: B12 RNA with C25G, A26G, U27A, G29U, C31G
DNA 1: CAATCTGAATTCCGGTCTCCC
DNA 2: TGGTGGCTACGACGGGATT
B15: UCGCUUG (DNA:RNA)
RNA: B1 RNA with A25U, G26C, U28C, A29U, U31G
DNA 1: CAATCTGAATTCCGGTCTCCC
DNA 2: TGGTGGCTACGACGGGATT
B16: UCGCUCG (DNA:RNA)
RNA: B1 RNA with A25U, G26C, U28C, A29U, U30C, U31G
DNA 1: CAATCTGAATTCCGGTCTCCC
DNA 2: TGGTGGCTACGACGGGATT
B17: GUCCUCG (DNA:RNA)
RNA: GGGAGACCGGAAUUCAGAUUGUCCGUCCUCGUUAAAUCCCGUCGUAGCCACCA
DNA 1: CAATCTGAATTCCGGTCTCCC
DNA 2: TGGTGGCTACGACGGGATT
B18: UCGCUCC (DNA:RNA)
RNA: B17 RNA with G25U, U26C, C27G, G31C
DNA 1: CAATCTGAATTCCGGTCTCCC
DNA 2: TGGTGGCTACGACGGGATT
B19: UCGUCGC (DNA:RNA)
RNA: B1 RNA with A25U, G26C, A29C, U30G, U31C
DNA 1: CAATCTGAATTCCGGTCTCCC
DNA 2: TGGTGGCTACGACGGGATT
B20: UCCUCGC (DNA:RNA)
RNA: B1 RNA with A25U, G26C, G27C, A29C, U30G, U31C
DNA 1: CAATCTGAATTCCGGTCTCCC
DNA 2: TGGTGGCTACGACGGGATT
B21: UUCGUAA (DNA:RNA)
RNA: B17 RNA with G25U, C28G, C30A, G31A
DNA 1: CAATCTGAATTCCGGTCTCCC
DNA 2: TGGTGGCTACGACGGGATT
B22: GCGAAUA (DNA:RNA)
RNA: B1 RNA with A25G, G26C, U28A, U31A
DNA 1: CAATCTGAATTCCGGTCTCCC
DNA 2: TGGTGGCTACGACGGGATT
B23: AGCUUAC (DNA:RNA)
RNA: B1 RNA with G27C, A29U, U30A, U31C
DNA 1: CAATCTGAATTCCGGTCTCCC
DNA 2: TGGTGGCTACGACGGGATT
B24: UGACUUU (DNA:RNA)
RNA: B1 RNA with A25U, G27A, U28C, A29U
DNA 1: CAATCTGAATTCCGGTCTCCC
DNA 2: TGGTGGCTACGACGGGATT
B25: CAUGUCC (DNA:RNA)
RNA: B12 RNA with G29U, A30C
DNA 1: CAATCTGAATTCCGGTCTCCC
DNA 2: TGGTGGCTACGACGGGATT
B26: CUAGAAU (DNA:RNA)
RNA: B12 RNA with A26U, U27A, G29A, C31U
DNA 1: CAATCTGAATTCCGGTCTCCC
DNA 2: TGGTGGCTACGACGGGATT
B27: UCCUAGC (DNA:RNA)
RNA: B1 RNA with A25U, G26C, G27C, U30G, U31C
DNA 1: CAATCTGAATTCCGGTCTCCC
DNA 2: TGGTGGCTACGACGGGATT
B28: UAGCCCG (DNA:RNA)
RNA: B17 RNA with G25U, U26A, C27G, U29C
DNA 1: CAATCTGAATTCCGGTCTCCC
DNA 2: TGGTGGCTACGACGGGATT
B29: UAGCUUG (DNA:RNA)
RNA: B17 RNA with G25U, U26A, C27G, C30U
DNA 1: CAATCTGAATTCCGGTCTCCC
DNA 2: TGGTGGCTACGACGGGATT
B30: UAGCUCC (DNA:RNA)
RNA: B17 RNA with G25U, U26A, C27G, G31C
DNA 1: CAATCTGAATTCCGGTCTCCC
DNA 2: TGGTGGCTACGACGGGATT
B31: UAGUAGC (DNA:RNA)
RNA: B1 RNA with A25U, G26A, U30G, U31C
DNA 1: CAATCTGAATTCCGGTCTCCC
DNA 2: TGGTGGCTACGACGGGATT
B32: UAGCUCG (DNA:RNA)
RNA: B17 RNA with G25U, U26A, C27G
DNA 1: CAATCTGAATTCCGGTCTCCC
DNA 2: TGGTGGCTACGACGGGATT

Substitutions are numbered along the chain they refer to; changes in the protein carry UniProt numbers. In all, about 16,000 sequences were measured (“ka relative to ugcaugu”: median about 0.0091, highest 2% from about 0.032 on). The entries come from a sample that favours the highest values as a whole.

The target of the test is T1, RBFOX1 RRM. The experiment in a line: EMSA; HiTS-Eq, 1 nM pool, 10 min; buffer printed only for the single-RNA assays: 10 mM Tris pH 7.5, 150 mM NaCl, 3.4 mM EDTA, 0.001% NP-40, 30 C. The following applies: tags: His6 N-terminal (pET28a); label: 5' 32P. Put shortly:
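A pool of RNA with 7 randomized nucleotides, 5′-radiolabelled and with DNA-annealed flanks, was equilibrated at 1 nM for 10 min in 50 µL with purified RbFox RRM, wild type or mutant, across increasing protein concentrations. Free RNA was separated by 8% native PAGE, excised, reverse-transcribed, barcoded by PCR and sequenced. Relative association constants were obtained from read-count changes of each RNA species versus the control reaction and normalised to the cognate motif.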
In general terms: A gel shift assay detects complexes by their altered migration in electrophoresis.
Take B1: the binding signal is 0.0064 KA relative to UGCAUGU.

For the molecule B2, the binding signal is 0.00773 KA relative to UGCAUGU.

On to B3, for which the binding signal was 0.00687 KA relative to UGCAUGU.

As for B4, the binding signal is 0.00357 KA relative to UGCAUGU.

On to B5, for which the binding signal was 0.00527 KA relative to UGCAUGU.

Consider B6, for which the binding signal was 0.032 KA relative to UGCAUGU.

For the molecule B7, the binding signal was 0.0112 KA relative to UGCAUGU.

In the case of B8, the binding signal was 0.0104 KA relative to UGCAUGU.

In the case of B9, the binding signal is 0.0183 KA relative to UGCAUGU.

With B10, the binding signal is 0.0318 KA relative to UGCAUGU.

For the molecule B11, the binding signal was 0.0233 KA relative to UGCAUGU.

In the case of B12, the binding signal was 0.00577 KA relative to UGCAUGU.

As to B13, the binding signal is 0.000629 KA relative to UGCAUGU.

For B14, the binding signal is 0.0152 KA relative to UGCAUGU.

For B15, the binding signal is 0.0368 KA relative to UGCAUGU.

On to B16, for which the binding signal was 0.0321 KA relative to UGCAUGU.

As to B17, the binding signal is 0.0155 KA relative to UGCAUGU.

On to B18, for which the binding signal is 0.0108 KA relative to UGCAUGU.

As to B19, the binding signal is 0.0113 KA relative to UGCAUGU.

Turning to B20, the binding signal was 0.00514 KA relative to UGCAUGU.

In the case of B21, the binding signal was 0.00742 KA relative to UGCAUGU.

In the case of B22, the binding signal was 0.0051 KA relative to UGCAUGU.

For the molecule B23, the binding signal was 0.00674 KA relative to UGCAUGU.

For the molecule B24, the binding signal was 0.0147 KA relative to UGCAUGU.

In the case of B25, the binding signal was 0.00562 KA relative to UGCAUGU.

On to B26, for which the binding signal is 0.00687 KA relative to UGCAUGU.

With B27, the binding signal was 0.0075 KA relative to UGCAUGU.

As to B28, the binding signal was 0.0123 KA relative to UGCAUGU.

With B29, the binding signal was 0.0445 KA relative to UGCAUGU.

With B30, the binding signal is 0.00512 KA relative to UGCAUGU.

In the case of B31, the binding signal was 0.0177 KA relative to UGCAUGU.

Regarding B32, the binding signal was 0.0341 KA relative to UGCAUGU.
